# Data: PubChem BioAssay (NCI)
# Compounds without any hit were thinned out: in the full panel of roughly 83,000, 20% have a hit.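 Cell lines were cultured in 96-well plates, exposed to a single compound concentration, and assessed for percent growth 48 hours later.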 A number with no mark means an inactive call. Calls of active or inactive are those of the source. Rule for the calls: active = growth percent below 10; inactive = the rest.
# Assays:
# Assay in all cases: NCI-60 one-dose screen, 48 h (100 = growth as untreated, 0 = no growth, -100 = all killed)
# Details in all cases: 10 µM unless noted
# NCI-H23 lung = tested on: NCI-H23 lung
# NCI-H226 lung = tested on: NCI-H226 lung
# NCI-H322M lung = tested on: NCI-H322M lung
# HOP-62 NSCLC = tested on: HOP-62 NSCLC
# NCI-H460 lung = tested on: NCI-H460 lung
# HOP-92 NSCLC = tested on: HOP-92 NSCLC
# A549/ATCC NSCLC = tested on: A549/ATCC NSCLC
# 786-0 renal = tested on: 786-0 renal
# COLO 205 colon = tested on: COLO 205 colon
# DU-145 prostate = tested on: DU-145 prostate
# K-562 leukemia = tested on: K-562 leukemia
# MALME-3M melanoma = tested on: MALME-3M melanoma
# MDA-MB-231 breast = tested on: MDA-MB-231 breast
# RXF 393 renal = tested on: RXF 393 renal
# SF-268 CNS = tested on: SF-268 CNS
# SF-295 CNS = tested on: SF-295 CNS
# SF-539 CNS = tested on: SF-539 CNS
# UACC-257 melanoma = tested on: UACC-257 melanoma
# M14 melanoma = tested on: M14 melanoma
# NCI-H522 lung = tested on: NCI-H522 lung
SMILES,growth (NCI-H23 lung),growth (NCI-H226 lung),growth (NCI-H322M lung),growth (HOP-62 NSCLC),growth (NCI-H460 lung),growth (HOP-92 NSCLC),growth (A549/ATCC NSCLC) [%],growth (786-0 renal),growth (COLO 205 colon),growth (DU-145 prostate),growth (K-562 leukemia),growth (MALME-3M melanoma),growth (MDA-MB-231 breast),growth (RXF 393 renal),growth (SF-268 CNS) [%],growth (SF-295 CNS),growth (SF-539 CNS),growth (UACC-257 melanoma),growth (M14 melanoma),growth (NCI-H522 lung)
O=C(CSc1nc2ccc([N+](=O)[O-])cc2[nH]1)Nc1cccc([N+](=O)[O-])c1,24.8%,36.5%,83.5%,95.6%,47.5%,-14.2% (active),58,61.6%,52.5%,67%,36.5%,30.5%,73.7%,60.5%,64.6,43.8%,66.6%,42.7%,57.1%,–
CCNCc1ccc(O)c2ncccc12,24.1%,62.4%,38%,27.8%,20%,-8.24% (active),17.6,39.6%,80.7%,37%,13.9%,60.6%,46.9%,60.3%,35.2,39.9%,25.1%,9.76% (active),33.8%,8.59% (active)
COc1ccc(C2=Nc3c/c(=C\c4c(O)[nH]c5cc(Cl)ccc45)ccc3=N2)cc1,68.1%,84.1%,91.2%,77.3%,93.6%,77.9%,74.9,90.8%,3.61% (active),76.8%,48.8%,72.6%,69.2%,38.1%,89.7,57.9%,64.8%,74.5%,50.5%,46%
CCOC(=O)Nc1nc2ccc(SCC(C)C)cc2s1,40.9%,46.6%,36.7%,22.6%,19.3%,33.6%,28.5,27.8%,-14.9% (active),42.2%,18%,32.4%,40.6%,-3.43% (active),45.2,26.1%,12.3%,55%,25.8%,–
CC[C@H](Nc1nc(N)nc(C)c1C#N)c1nc2cccc(NCCCCCC(=O)NO)c2c(=O)n1-c1ccccc1,73.3%,75%,75.9%,66.2%,77%,27.2%,79.3,27.5%,86.2%,69.5%,77.1%,52.6%,61.8%,-6.92% (active),55.7,22.9%,45.9%,54.4%,71.3%,53.2%
CCN(CC)S(=O)(=O)c1ccc(S(=O)(=O)N2CCC[C@@H](C(=O)N3CCN(C(=O)OC(C)(C)C)CC3)C2)cc1,53.6%,77.9%,88.5%,66.1%,73.4%,74.9%,67.7,92.8%,108%,61.2%,35%,93.7%,77.7%,74.4%,73.1,55.8%,77.7%,49.9%,77.9%,68.4%
Cn1cc(-c2nonc2-c2c[nH]c3ccccc23)c2ccccc21,29.7%,44.5%,33.9%,14.3%,4.95% (active),5.1% (active),18.3,23%,-22.7% (active),17.4%,5.23% (active),42.9%,0.833% (active),-3.69% (active),25.8,8.43% (active),-35.4% (active),33.2%,7.06% (active),–
CC(C)(C)C(=O)/C=C/c1ccc([N+](=O)[O-])cc1,85.7%,69.6%,103%,103%,97.9%,67.5%,66.8,97.5%,82.5%,80.2%,13.3%,103%,81.2%,93.7%,90.1,93.3%,86.9%,50%,70.9%,40%
COc1ccc(/C(C)=C(\c2ccc(OCCN3CCCCCC3)cc2)c2ccc(OC(=O)c3ccccc3)cc2)cc1,52.2%,75.3%,80.5%,75.7%,10.2%,54.4%,41.1,27.5%,12.4%,71.8%,1.82% (active),22.7%,52.6%,16.4%,44.4,20.6%,45.2%,-15.5% (active),-39% (active),–
CCn1cc(C2=C(c3cn(C)c4ncccc34)C(=O)NC2=O)c2cccnc21,66.3%,57.5%,79.6%,73.1%,44.5%,81.4%,65,50.5%,49%,80.1%,100%,73.8%,61.2%,76.9%,75.6,61.4%,72%,102%,81.8%,–
Cc1cc(C(=O)Nc2cc(Nc3ncccc3-c3ncnc4nc[nH]c34)ccc2F)cc(C(F)(F)F)c1,25.2%,39.9%,106%,38.5%,48.8%,-5.43% (active),55.7,63.5%,13.4%,74.8%,4.38% (active),108%,22.9%,100%,67.3,78.4%,21.4%,10.7%,5.2% (active),–
O=C(/C=C/C12c3ccccc3C(c3ccccc31)C1C(=O)NC(=O)C12)c1ccc(F)cc1 (stereo not drawn),9.23% (active),36.9%,-4.89% (active),-45.3% (active),2.15% (active),-30.9% (active),10.6,-9.86% (active),-45.4% (active),22.2%,6.1% (active),20.2%,11.9%,-35.4% (active),31.3,11.5%,6.05% (active),27.3%,10.2%,2.09% (active)
CCCCCCC(CCCC)COC(=O)c1ccc(Cl)cc1 (stereo not drawn),110%,92.8%,111%,119%,102%,89.5%,117,103%,108%,105%,104%,111%,106%,105%,102,102%,106%,112%,104%,105%
COc1cc(/C=N/Nc2ccccc2F)cc(OC)c1OC,101%,95.6%,91.3%,94.4%,101%,99.1%,95.5,90.4%,109%,106%,48.5%,99%,81.5%,123%,83.2,98.1%,99.3%,116%,96.5%,68.7%
COc1ccc(NC(=O)c2ccc(C(=O)Nc3ccc(OC)cc3OC)cc2)c(OC)c1,75.3%,71.5%,91.3%,33.6%,95.9%,-19.3% (active),85,51.2%,115%,94.6%,110%,84.5%,53.1%,40.5%,29.7,57.3%,35.8%,90.6%,79.8%,76.4%
COCC[C@H]1CCC/C=C/[C@@H]2C[C@H](O)C[C@H]2[C@H](O)/C=C/C(=O)O1,6.07% (active),-40.4% (active),29.7%,31.5%,15.1%,-8.55% (active),13.6,-45.9% (active),-64.4% (active),6.25% (active),10.4%,-24.4% (active),-85.5% (active),-4.97% (active),12.6,-2.69% (active),28.3%,16.7%,9.75% (active),–
